Compound activity from PubChem.
RGS7-Gao – regulators of human RGS7-Galphao interaction; Multiplexed bead flow cytometry, RGS7-Galphao binding; actives lie on both sides; AID 1439; binding response (% of control), % at 10 µM; 0.35% of 220,000 active; P09471; in the data active = binding response below about 49% or above about 150%; inconclusive = no clear call, values can overlap the other calls; inactive = in between;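 note: fluorescent Galphao held in activated GDP-AlF4 state binding bead-coupled RGS7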
Target sequence (P09471 whole entry, looked up): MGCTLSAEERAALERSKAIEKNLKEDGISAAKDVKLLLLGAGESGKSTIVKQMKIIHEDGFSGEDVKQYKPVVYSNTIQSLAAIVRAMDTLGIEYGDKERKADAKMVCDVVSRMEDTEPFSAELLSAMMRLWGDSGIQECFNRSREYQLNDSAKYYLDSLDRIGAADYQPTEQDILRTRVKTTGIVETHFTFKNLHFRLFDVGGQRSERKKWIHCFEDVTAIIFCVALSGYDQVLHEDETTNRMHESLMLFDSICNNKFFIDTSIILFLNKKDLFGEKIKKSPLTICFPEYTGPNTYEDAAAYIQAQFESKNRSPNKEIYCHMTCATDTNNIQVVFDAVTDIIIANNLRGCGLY
RGS8-Gao – human RGS8-Galphao interaction regulation; P09471; multiplexed bead flow cytometry, RGS8-Galphao binding; actives lie on both sides; response (percent of control binding), % at 10 µM; 0.34% of 220,000 active; AID 1423; in the data active = response below about 60% or above about 140%; inactive = in between;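 note: Galphao activated as the GDP aluminium fluoride complex binding bead-coupled RGS8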
RGS16-Gao HTS – modulates binding between human RGS16 and Galphao; binding response (% of control), % at 10 µM; 0.38% of 220,000 active; bead-based flow cytometry RGS16-Galphao binding, fluorescence; actives lie on both sides;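 note: Galphao activated by GDP with aluminum fluoride before binding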
RGS4-Gao reg – modulates binding of RGS4 to human Galphao. P09471. Multiplexed bead flow cytometry; actives lie on both sides. binding response (% of control), % at 10 µM. 0.33% of 220,000 active; in the data active = binding response below about 49% or above about 150%; inactive = in between;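 note: fluorescent Galphao activated with aluminum fluoride binding bead-coupled RGS4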
Avidin fluor – avidin bead compound fluorescence profile | Avidin beads, compound fluorescence 488/530 nm, flow cytometry; stronger effect = higher value | fluorescence (KMESF) at 10 µM | 0.38% of 220,000 active; in the data active = fluorescence above about 47
GSH bead fluor – compound fluoresces at 488/530 nm on GSH beads | GSH beads flow cytometry, compound fluorescence 488/530 nm; stronger effect = higher value | fluorescence (KMESF) at 10 µM | 0.25% of 190,000 active | AID 1776; in the data active = fluorescence above about 89;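 note: glutathione beads carrying GST-tagged Bcl family fusion proteins plus one bare bead set; values are compound well signal with DMSO vehicle wells as background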
RGS4-Gao HTS – modulates binding between human RGS4 and Galphao. shares compounds with RGS16-Gao HTS. multiplexed bead flow cytometry, RGS–Galpha-o binding. RGS4–Galpha-o binding response, % at 10 µM. 99% of 1,600 active. AID 1504;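 note: fluorescently labeled Galpha-o bound to GDP with aluminium fluoride binding biotinylated RGS beads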
Target sequence (P09471 whole entry, looked up): as above
Target sequence (P49798 whole entry, looked up): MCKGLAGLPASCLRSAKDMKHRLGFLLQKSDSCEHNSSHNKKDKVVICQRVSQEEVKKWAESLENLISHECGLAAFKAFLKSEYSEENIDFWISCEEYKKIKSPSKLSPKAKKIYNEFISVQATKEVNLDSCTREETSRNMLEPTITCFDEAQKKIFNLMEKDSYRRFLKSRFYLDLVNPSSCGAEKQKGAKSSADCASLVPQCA
Biotin-avidin – counter-screen: compounds disrupting biotin binding to avidin beads; shares compounds with RGS16-Gao HTS; streptavidin beads, fluorescein-biotin binding, flow cytometry; inhibition, % at 10 µM; 1,700 tested, under 10 active; AID 1783;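 active = inhibition above 50%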;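 note: median green fluorescence of gated singlet beads compared with DMSO control wells; 0% = DMSO wells and 100% = complete loss of bead fluorescence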
RGS8-Gao single – confirmation of regulators of human RGS8-Galphao interaction; shares compounds with RGS16-Gao HTS; bead-based flow cytometry RGS8-Galphao binding, fluorescence; actives lie on both sides; binding response (% of control), % at 10 µM; 3% of 1,700 active; AID 1836; in the data active = binding response below about 72% or above about 130%; inactive = in between;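 note: Galphao activated as GDP AlF4 complex before binding bead RGS8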
RGS7-Gao single – confirmation of regulators of human RGS7-Galphao interaction. shares compounds with RGS16-Gao HTS. bead-based flow cytometry RGS7-Galphao binding; actives lie on both sides. response (percent of control binding), % at 10 µM. 7.8% of 1,700 active. AID 1837; in the data active = response below about 75% or above about 130%; inactive = in between;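 note: fluorescent Galphao activated with GDP and aluminum fluoride binding bead-coupled RGS7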
RGS16-Gao conf – confirmation of regulators of human RGS16-Galphao interaction | shares compounds with RGS16-Gao HTS | bead-based flow cytometry, RGS16-Galphao binding; actives lie on both sides | response (% of control binding), % at 10 µM | 4% of 1,700 active | AID 1838; in the data active = response below about 74% or above about 130%; inactive = in between;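 note: Galphao activated as the GDP aluminium fluoride complex binding bead-coupled RGS16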
RGS4-Gao confirm – RGS4-Galphao interaction regulation, single point confirmation. shares compounds with RGS16-Gao HTS. RGS4-Galphao binding, multiplexed bead flow cytometry; actives lie on both sides. binding response (% of control), % at 10 µM. 4% of 1,700 active; in the data active = binding response below about 74% or above about 130%; inactive = in between
RGS19-Gao conf – RGS19-Galphao interaction regulation, single point confirmation | shares compounds with RGS16-Gao HTS | bead-based flow cytometry RGS19-Galphao binding; actives lie on both sides | response (percent of control binding), % at 10 µM | 5% of 1,700 active | AID 1841; in the data active = response below about 50% or above about 160%; inactive = in between;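 note: 100% = no compound control and 0% = blank background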
* marks the source's active call; other numbers are inactive results; u = inconclusive; x = no result given; [ ] = another dose, or the depositor's remark. Hits are enriched below; roughly 1.2% of the tested compounds scored in any of these assays. Unless noted, the rule behind the calls is not given here.

SMILES	RGS7-Gao	RGS8-Gao	RGS16-Gao HTS	RGS4-Gao reg	Avidin fluor	GSH bead fluor	Biotin-avidin	RGS8-Gao single	RGS7-Gao single	RGS16-Gao conf	RGS4-Gao confirm	RGS19-Gao conf	others
COc1ccc(C(=O)OC(C)CN2CCOCC2)cc1OC (stereo not drawn)	101.6	100.8	105.4	103.0	6	6	x	x	x	x	x	x
C=CCn1c(Cc2ccccc2)n[nH]c1=S	93.4	65.8	9.3*	95.5	8	13	-0.8	103.0	107.5	100.7	105.8	112.0	RGS4-Gao HTS=95.5*
C=CCNS(=O)(=O)c1cccc(C(C)=O)c1	103.2	103.3	106.0	102.7	16	11	x	x	x	x	x	x
Cc1n[nH]c(=S)n1/N=C/c1ccccc1OCc1ccc(Cl)cc1Cl	87.9	68.7	15.3*	92.0	5	5	2.0	96.2	104.5	97.5	98.3	97.7	RGS4-Gao HTS=92.0*
O=C(c1cc(-c2cccnc2)nc2ccccc12)N1CCCc2ccccc21	93.7	87.4	12.7*	96.1	3	10	0.6	103.1	104.5	104.0	105.1	108.8	RGS4-Gao HTS=96.1*
Nc1nc(-c2ccc(F)cc2)cc(C(F)(F)F)n1	99.3	100.7	101.9	102.3	10	11	x	x	x	x	x	x
O=C(C1CCC1)N1CCc2cc(S(=O)(=O)NCc3ccccn3)ccc21	104.2	103.0	101.7	102.3	14	26	x	x	x	x	x	x
CN(CC(=O)NC(=O)NCc1ccco1)CC(=O)Nc1ccccc1Cl	u	104.4	102.1	100.6	4	x	x	x	x	x	x	x
CC(=O)NN1C(=O)c2ccccc2NC1c1ccccn1 (stereo not drawn)	94.5	85.3	22.4*	97.0	7	14	1.7	104.1	103.4	101.0	105.0	108.1	RGS4-Gao HTS=97.0*
O=S1(=O)[C@H]2C[C@@H]3C=C[C@]2(CN1Cc1ccc(C(F)(F)F)cc1)O3	u	83.0	99.8	98.6	12	x	0.3	101.1	88.4	97.3	94.7	80.2
Cc1cccc(CC2S/C(=N/c3ccccn3)NC2=O)c1 (stereo not drawn)	113.7	141.5*[activator]	236.5	113.3	6	21	-1.3	108.7	105.1	106.3	103.3	108.8	RGS4-Gao HTS=113.3*
Clc1cccc(-c2cc3nc4c(c(NCc5ccco5)n3n2)CCCC4)c1	98.8	102.5	104.0	102.7	15	33	x	x	x	x	x	x
Cc1c(Cl)cccc1NC(=O)CC1Sc2ccccc2NC1=O (stereo not drawn)	u	95.5	92.6	92.6	7	x	x	x	x	x	x	x
CCOC(=O)N1CCN(C2CC(=O)N(c3ccc(C)cc3)C2=O)CC1 (stereo not drawn)	95.8	98.7	102.1	98.6	12	35	x	x	x	x	x	x
CCN(CC)C(=O)CSc1nc(O)cc(=O)n1C	102.9	102.9	99.0	102.4	11	15	x	x	x	x	x	x
CCOc1ccc(N(CC(=O)Nc2ccccc2)S(C)(=O)=O)cc1	85.1	81.4	-46.0*	80.4	7	8	-1.1	98.6	95.3	95.2	96.0	99.6	RGS4-Gao HTS=80.4*
CCCCn1c(=S)[nH]c2c(oc3ccc(Cl)cc32)c1=O	7.1*	5.1*	-19.1*	-5.2*	-3	21	-2.4	105.7	108.2	104.5	101.1	109.4
Nc1nnc(-c2ccccc2)s1	100.0	106.5	106.7	100.2	7	55	x	x	x	x	x	x
CC1(C)COC2(OC1)C(=O)N(CN1CCOCC1)c1ccccc12	251.9*[activator]	105.8	127.7	128.0	124*	22	-0.1	98.7	96.2	99.2	101.1	90.0	RGS4-Gao HTS=128.0*
COc1ccc(Cn2c(=O)n(Cc3ccco3)c(=N)c3c4c(sc32)COC(C)(C)C4)cc1	175.4*[activator]	101.2	116.7	114.9	125*	27	2.5	101.7	99.7	104.0	102.2	96.9	RGS4-Gao HTS=114.9*
CC(C)Oc1ccc(C(CC(=O)O)NC(=O)c2cccs2)cc1 (stereo not drawn)	x	x	x	x	x	30	1.8	93.7	80.7	88.4	85.8	89.9
Cc1cccc2nc(Cn3c(=O)n(CCC(=O)NCc4ccco4)c(=O)c4sccc43)cc(=O)n12	99.3	101.6	105.9	106.7	5	35	x	x	x	x	x	x
CCCCCn1c(CN(C)Cc2ccccc2)nc2c1c(=O)n(C)c(=O)n2C	110.5	129.0	238.0*[activator]	110.5	7	11	-3.1	99.6	99.7	98.9	99.9	102.8	RGS4-Gao HTS=110.5*
CCCCCCC(=O)c1c(C)[nH]c(C(=O)OCC)c1C	120.7	x	x	120.1	11	32	2.5	99.1	98.7	101.8	99.7	78.6
CCC(=O)N1c2ccc(S(=O)(=O)CCC(=O)Nc3nccs3)cc2CC1C (stereo not drawn)	100.4	99.0	101.7	97.8	12	15	x	x	x	x	x	x
SMILES	RGS7-Gao	RGS8-Gao	RGS16-Gao HTS	RGS4-Gao reg	Avidin fluor	GSH bead fluor	Biotin-avidin	RGS8-Gao single	RGS7-Gao single	RGS16-Gao conf	RGS4-Gao confirm	RGS19-Gao conf	others
c1ccc(CCc2nc(-c3ccc(-n4cccc4)cc3)no2)cc1	96.7	102.9	101.9	103.1	7	18	x	x	x	x	x	x
O=C(CN1C(=O)COc2ccccc21)N(CCCN1CCOCC1)CC1CC=CCC1 (stereo not drawn)	x	x	x	x	x	45	-2.6	103.1	99.6	103.5	100.7	88.4
Cc1nc(N2CCN(c3ccccc3)CC2)[nH]c(=O)c1CCC(C)C	u	101.3	96.4	99.8	11	15	x	x	x	x	x	x
CCC(=O)c1ccc(OCC(=O)N2CCc3cc(OC)c(OC)cc3C2)cc1	-11.6*	9.6*	-36.2*	-32.8*	-3	28	-2.5	102.5	96.3	97.3	100.2	127.6
CC1CN(C(NC(=O)c2ccccc2)C(Cl)(Cl)Cl)CC(C)O1 (stereo not drawn)	142.0	120.1	103.5	150.1*[activator]	4	11	-1.1	104.6	107.2	106.0	105.4	96.2
CCS(=O)(=O)c1ccc(O)c(NC(=O)/C=C/c2ccc(Cl)cc2)c1	u	100.8	104.5	105.4	7	x	x	x	x	x	x	x
